Laboratory results published in PubChem BioAssay AID485347 (National Center for Advancing Translational Sciences (NCATS), 2010).
Values joined by “and” are separate entries in the source; they are usually repeats but may differ in a detail not shown here. Equal entries are not always repeated. Out of some 340,000 compounds screened, about 1,200 (0.35%) were called active.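 The calls were made as follows: active = potentiation over 3 SD above the plate norm (cut at about 30% in these data); inactive = the rest.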 This excerpt belongs to a sample that is enriched for actives. More than one record can exist for a structure, and the calls need not agree.

Target: D(2) dopamine receptor (Homo sapiens) (UniProt P14416)
Test: HTS Assay for Positive Allosteric Modulators of the Human D2 Dopamine Receptor: Primary Screen for Potentiators; also: 0% is about no effect
Settings: HEK293 T-REx D2, calcium flux, EC20 dopamine potentiation; at 10 µM; stronger effect = higher value
In short: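 Primary screen. Calcium kinetics in induced HEK293 T-REx D2 cells: compound pre-addition 180 s, EC20 dopamine, 180 s more.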

Chain of D(2) dopamine receptor (Homo sapiens) (P14416 whole entry, looked up): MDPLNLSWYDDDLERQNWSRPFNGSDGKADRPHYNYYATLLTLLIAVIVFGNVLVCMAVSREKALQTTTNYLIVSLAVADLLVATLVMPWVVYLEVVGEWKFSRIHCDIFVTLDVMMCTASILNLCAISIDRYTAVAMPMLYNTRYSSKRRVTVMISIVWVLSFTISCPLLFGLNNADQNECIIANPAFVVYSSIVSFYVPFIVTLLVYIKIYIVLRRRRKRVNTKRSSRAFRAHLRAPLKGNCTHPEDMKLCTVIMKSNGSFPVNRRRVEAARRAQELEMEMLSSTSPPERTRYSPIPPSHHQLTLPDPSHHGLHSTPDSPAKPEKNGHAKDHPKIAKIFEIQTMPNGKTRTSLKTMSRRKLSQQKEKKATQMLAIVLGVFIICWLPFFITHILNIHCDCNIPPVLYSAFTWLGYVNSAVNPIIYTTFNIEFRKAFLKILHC

Row | Compound | potentiation
1 | O=C(Nc1ccc(S(=O)(=O)N2CCCCC2)cc1)c1cnccn1 | 30.4% (active)
2 | COc1ccc(-c2nc(S(=O)(=O)c3ccccc3)c(N3CCCCC3)o2)cc1 | -5.46% (inactive)
3 | Cc1ccc(N2CCN(C(=O)CCc3c(C)nc4c(c3C)c(=O)n(C)c(=O)n4C)CC2)c(C)c1 | -0.454% (inactive)
4 | COc1cc(OC)c(C(=O)OCC(=O)N2CC(=O)Nc3ccccc32)cc1OC | 35.4% (active)
5 | CN(Cc1ccccc1)S(=O)(=O)c1ccc(F)c(C(=O)Nc2cccc(Cl)c2Cl)c1 | -2.84% (inactive)
6 | COc1cccc(Cn2c(SCc3ccc(C(=O)N4CCCCC4)cc3)nc3ccncc32)c1 | 0.981% (inactive)
7 | O=C(NCc1cc(F)cc(C(F)(F)F)c1)C1CCC(=O)N(C2CCCC2)C1 (centres undefined) | 39% (active)
8 | CC(C)(C)NS(=O)(=O)c1ccc(NC(=O)C2CCCO2)cc1 (centres undefined) | 5.45% (inactive)
9 | COc1ccc(C(=O)OCC(=O)N2CC(=O)Nc3ccccc32)cc1Br | -9.38% (inactive)
10 | CCOC(=O)Cc1csc(NC(=O)CSc2ccc(Br)cc2)n1 | -0.963% (inactive)
11 | Cc1cc(C)cc(-n2c(SCC(=O)NCC3CCCO3)nc3c([nH]c4ccccc43)c2=O)c1 (centres undefined) | -6.86% (inactive)
12 | CCOc1ccc(CCNC(=O)c2csc3c2CCCCC3)cc1 | -0.665% (inactive)
13 | Cc1cccc(N2CCN(C(=O)CN(C)S(=O)(=O)c3ccc4c(c3)CCC(=O)N4)CC2)c1C | -3.34% (inactive)
14 | COc1ccc(S(=O)(=O)c2cn(C)c3cc(N4CCCCC4)c(F)cc3c2=O)cc1 | -4.51% (inactive)
15 | Cc1cc(O)c(C(c2ccccc2)N2CCN(c3ccccc3F)CC2)c(=O)n1Cc1ccco1 (centres undefined) | -21.6% (inactive)
16 | CCCN(CCC)CCNC(=O)c1ccc2c(c1)NC(=O)C(CS(=O)(=O)Cc1cccc(Br)c1)N2 (centres undefined) | 0.677% (inactive)
17 | COc1ccc(Cn2ccnc2SCC(=O)Nc2ccc3c(c2)OCO3)cc1 | 1.53% (inactive)
18 | CC(=O)Nc1cccc(C(=O)OCC(=O)Nc2nnc(-c3ccccc3)o2)c1 | 4.87% (inactive)
19 | C[N+](C)(C)CCNC(=O)c1c(O)c2c([nH]c1=O)CCCC2 | 13.8% (inactive)
20 | CC(C)(C)C(=O)CCN1C(=O)C2(OCCO2)c2ccccc21 | 31.3% (active)
21 | O=C(Nc1ccc(S(=O)(=O)N2CCCCCC2)cc1)c1c(F)cccc1F | 2.54% (inactive)
22 | Cc1n[nH]c(=O)nc1N/N=C/c1cccs1 | 36.2% (active)
23 | Cc1cccc(NC(=O)c2ccc3nc(C(C)C)oc3c2)c1C | -11.3% (inactive)

Row | Compound | potentiation
24 | COc1ccc(NC(C)=O)cc1NC(=O)CN1CCN(C2c3ccccc3-c3ccccc32)CC1 | 30.8% (active)
25 | CC(=O)NS(=O)(=O)c1ccc(NC(=S)NC(=O)C(C)(C)C)cc1 | 33.2% (active)
26 | CCN(CC(=O)NCCc1ccccc1)S(=O)(=O)c1ccccc1 | 13.4% (inactive)
27 | CCCC(C)n1[nH]c(=O)c2c(C)cc(C)nc21 (centres undefined) | 33% (active)
28 | Cc1c(C)c2ccc(OCC(=O)N3CCN(c4cccc(Cl)c4)CC3)cc2oc1=O | -6.58% (inactive)
29 | CCOC(=O)c1ccc(N2C(=O)c3n[nH]c(-c4ccco4)c3C2c2ccc(O)cc2)cc1 (centres undefined) | -20% (inactive)
30 | NC(=O)CSc1nc2c(oc3ccccc32)c(=O)n1Cc1ccccc1 | 4.88% (inactive)
31 | Cc1c(NC(=O)CSc2nnnn2-c2ccc(C(=O)O)cc2)c(=O)n(-c2ccccc2)n1C | -3.5% (inactive)
32 | C=CCn1c(-c2ccc(Cl)cc2)ccc(C#N)c1=O | 40.5% (active)
33 | Cn1c(=O)[nH]c(=O)c2c1nc(NCCCn1ccnc1)n2Cc1cccc(Br)c1 | 40% (active)
34 | O=C(CCNS(=O)(=O)c1ccccc1)NCCCc1ccccc1 | -12.4% (inactive)
35 | COc1cccc(CNC(=O)CCC(=O)N2CC3CCCN3c3ccccc32)c1 (centres undefined) | -3.32% (inactive)
36 | O=C(CCNC(=O)c1ccc(Br)cc1)NCCCc1ccccc1 | 33% (active)
37 | Cc1cc(C)nc(SC(C)C(=O)N/N=C/c2cccs2)n1 (centres undefined) | 12.3% (inactive)
38 | Cc1ccc(SCCSc2ncccn2)cc1 | -3.01% (inactive)
39 | CCN1CCc2nc3sc(C(=O)Nc4ccccc4OC(F)(F)F)c(N)c3cc2C1 | 3.95% (inactive)
40 | O=C(COC(=O)c1ccc(NS(=O)(=O)c2cccs2)cc1O)Nc1ccc(F)cc1 | 35.7% (active)
41 | Cc1ccccc1-c1nc(SCC(=O)N(C)c2ccccc2)c2c(=O)n(C)c(=O)n(C)c2n1 | -12.5% (inactive)
42 | COc1ccc(Cl)cc1-n1c(C)cc(C(=O)OCC(=O)N2CC(=O)Nc3ccccc32)c1C | -19.1% (inactive)
43 | COc1ccccc1N1CCN(c2ccc(=O)n(CC(=O)NCc3ccc(OC(C)C)cc3)n2)CC1 | -2.29% (inactive)
44 | CCOC(=O)C1CCN(c2ncnc3c2c(-c2ccccc2)cn3-c2cccc(C)c2)CC1 | -2.84% (inactive)
45 | COc1ccccc1N1CCN(c2ncnc3sc(C)c(-c4ccccc4)c23)CC1 | 37.8% (active)
46 | CCOC(=O)N1CCC(NC(=O)c2cnn(-c3cccc(C)c3)c2C2CCN(C(=O)OC(C)(C)C)CC2)CC1 | -9.08% (inactive)

Row | Compound | potentiation
47 | CCc1ccc(C2C(C(=O)Nc3ccccc3)=C(C)Nc3c(C(=O)Nc4ccc(C)cc4)cnn32)cc1 (centres undefined) | 4.34% (inactive)
48 | CN(C(=O)CSc1nnc(Nc2ccccc2)s1)C1CCS(=O)(=O)C1 (centres undefined) | -2.37% (inactive)
49 | Cc1ccc(O)c(NC(=O)CCS(=O)(=O)c2nc(-c3ccc4c(c3)OCO4)cc(C(F)(F)F)n2)c1 | 5.96% (inactive)
50 | CCOC(=O)c1c(C)[nH]c(C)c1S(=O)(=O)N1CCC(C(=O)Nc2ccc(C)c(Cl)c2)CC1 | 1.42% (inactive)
51 | COC(=O)c1ccc(OC)c(Cn2c(=O)n(Cc3ccccc3)c(=O)c3c2c2cc(OC)ccc2n3C)c1 | -2.94% (inactive)
52 | O=C(Nc1c(-c2ccc(F)cc2)nc2ccccn12)c1cccc(F)c1 | 12.9% (inactive)
53 | CCOC(=O)c1oc2ccc(S(=O)(=O)n3nc(-c4ccccc4OC)cc3N)cc2c1C | -0.8% (inactive)
54 | Cc1ccc(NC(=O)Cc2ccc(NC(=O)N3CCCCc4ccccc43)cc2)cc1 | -2.54% (inactive)
55 | CN1C/C(=C/c2cccs2)C(=O)/C(=C\c2cccs2)C1 | 41.9% (active)
56 | CCn1c2ccccc2c2cc(CN3CCN(Cc4cccc(Cl)c4)CC3)ccc21 | -11.2% (inactive)
57 | Cc1cccc(C(=O)N2c3nc(-c4ccco4)nn3C3(CCCCC3)[C@@H]3CCCC[C@@H]32)c1 | 11.9% (inactive)
58 | CCc1nnc(NC(=O)c2c(O)c3c([nH]c2=O)CCCC3)s1 | 55.5% (active)
59 | O=C(NCc1ccccn1)c1c(O)c2c([nH]c1=O)CCCC2 | 4.39% (inactive)
60 | CC1=NCCN1S(=O)(=O)c1cccc([N+](=O)[O-])c1 | 12.8% (inactive)
61 | O=C(Cn1cc(SCc2cccc(Cl)c2)c2ccccc21)N1CCCCC1 | 1.4% (inactive)
62 | CCc1ccc(NC(=O)c2nn(-c3ccc(C)cc3)c(=O)n(C)c2=O)cc1 | 11.1% (inactive)
63 | COc1cccc(CNC(=O)c2ccc3c(Cl)c4c(nc3c2)CCCC4)c1 | -3.62% (inactive)
64 | COCc1c(C(=O)N/N=C/C2CC=CCC2)nnn1-c1nonc1N (centres undefined) | 5.51% (inactive)
65 | O=C(Nc1cccc(-c2nnc(-c3ccccc3)o2)c1)C1CCCO1 (centres undefined) | 34% (active)
66 | COc1ccc(S(=O)(=O)N2CCC(C(=O)NCc3ccco3)CC2)cc1C | 6.74% (inactive)
67 | CCN(CC)S(=O)(=O)c1ccc2[nH]cc(C(=O)NCCc3ccccc3)c(=O)c2c1 | -2.89% (inactive) and 46.8% (active)
68 | Cn1c(=O)[nH]c(=O)c2c1nc(N1CCCCCC1)n2CC(=O)c1ccccc1 | -3.5% (inactive)
69 | Nc1nc(Nc2ccccc2F)nc(NC2CCCCC2)c1[N+](=O)[O-] | 6.13% (inactive)

Row | Compound | potentiation
70 | Cc1ccc(CNC(=O)C2CC(=O)N(C3CCCCCCC3)C2)cc1 (centres undefined) | 7.03% (inactive)
71 | COc1ccc(CNC(=O)C2CC(c3ccc(C(F)(F)F)cc3)=NO2)cc1 (centres undefined) | 11.9% (inactive)
72 | COc1cc(Cl)c(NC(=O)C(NS(=O)(=O)c2cccs2)C(C)C)c(OC)c1 (centres undefined) | -0.155% (inactive)
73 | Cc1ccc(NC(=O)CSc2nc3c([nH]c4ccccc43)c(=O)n2-c2ccccc2)cc1Cl | 0.276% (inactive)
74 | Cc1cccc(NC(c2cccc(F)c2)c2ccc3ccc(C)nc3c2O)n1 (centres undefined) | 0.98% (inactive)
75 | CCc1nn(CC(=O)N2CCN(c3cccc(C(F)(F)F)c3)CC2)c(=O)c2cc3occc3n12 | 4.66% (inactive)
76 | CCCCc1nn2c(=O)cc(COC(=O)c3ccccc3NC(=O)C(C)(C)C)nc2s1 | 9.21% (inactive)
77 | CC(C)(C)NS(=O)(=O)c1ccc(NC(=O)NC2CCCCC2)cc1 | 38% (active)
78 | COc1cc(Cl)c(C)cc1NC(=O)CN1CCCCCC1 | -1.62% (inactive)
79 | CN1CCN(C(=O)/C(=C\c2cccs2)NC(=O)c2cccs2)CC1 | 15.2% (inactive)
80 | Nc1nc(NCC2CCCO2)nc(Nc2ccccc2F)c1[N+](=O)[O-] (centres undefined) | 31.9% (active)
81 | CC(c1ccccc1)n1c(NCCCn2ccnc2)nc2c1c(=O)[nH]c(=O)n2C (centres undefined) | -8.07% (inactive)
82 | COc1ccc(CCNC(=O)c2cc(=O)c3c(C)cc(C)cc3o2)cc1OC | -14.8% (inactive)
83 | CC(=O)Nc1ccc(S(=O)(=O)Nc2cccc(NC(=O)C(C)(C)C)c2)cc1 | 0.479% (inactive)
84 | Cn1nnnc1SCCNCc1ccc(Cl)c(Cl)c1 | -14.4% (inactive)
85 | Cc1ccc(SCc2cc(=O)[nH]c(N3CCCCC3)n2)cc1 | -9.08% (inactive)
86 | COc1cccc(-c2nc(CS(=O)(=O)CC(=O)N3CCN(c4cc(C)ccc4C)CC3)c(C)o2)c1 | 20.2% (inactive)
87 | COc1ccc(NC(=O)CSc2nccn2C2CCCC2)cc1OC | 7.4% (inactive)
88 | CCOc1cc2c(cc1OCC)C(C(=O)O)C(c1ccc(OC)c(O)c1)N(C)C2=O (centres undefined) | -25.6% (inactive)
89 | CCC(C)n1[nH]c(=O)c2c(C)cc(C)nc21 (centres undefined) | 1.22% (inactive)
